Compounds with a hit are over-represented: about 2.9% of the library has one in this group of screens.
Hck Nef HTS: inhibitors of Nef-activated human Hck kinase, primary screen, biochemical, Z-Lyte FRET, 384-well, Hck-YEEI | Tyrosine-protein kinase HCK (Homo sapiens), P08631 | Recombinant Hck-YEEI plus Nef, Z-Lyte FRET kinase assay | inhibition, % at 20 µM | hit rate 0.68% among 220,000 | AID 463187, 2010;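 active means Hck-Nef kinase inhibition above about 50%, limit read from the data; inactive means inhibition below that limit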;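 further: 0% = DMSO with Hck plus Nef and 100% = Hck alone without Nef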
Mcl1 Bid PPI: Mcl-1/Bid binding inhibitors, primary screen, biochemical, TR-FRET, 1536-well. TR-FRET Mcl-1/Bid-Dy647 peptide binding. inhibition, % at 21.7 µM. hit rate 0.97% among 220,000. AID 1021, 2008;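 active means compounds that cut the binding signal by more than half at the single screening dose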;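 further: His-tagged Mcl-1 with europium anti-His antibody binding Bid BH3 peptide; 0% = Mcl-1 plus peptide wells and 100% = peptide-only wells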
Target sequence (Q07820 whole entry, looked up): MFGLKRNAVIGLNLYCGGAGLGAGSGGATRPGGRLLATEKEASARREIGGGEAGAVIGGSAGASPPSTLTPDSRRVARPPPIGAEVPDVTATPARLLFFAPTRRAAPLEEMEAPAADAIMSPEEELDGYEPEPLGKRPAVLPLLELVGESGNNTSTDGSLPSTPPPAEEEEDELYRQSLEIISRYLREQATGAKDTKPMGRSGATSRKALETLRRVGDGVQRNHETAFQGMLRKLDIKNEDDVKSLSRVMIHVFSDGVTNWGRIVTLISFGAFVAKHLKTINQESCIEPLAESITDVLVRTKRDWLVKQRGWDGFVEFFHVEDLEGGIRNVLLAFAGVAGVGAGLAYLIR
Mcl1-Noxa inh: Mcl-1/Noxa binding inhibitors, primary screen, biochemical, TR-FRET, 1536-well; TR-FRET Mcl-1/Noxa peptide binding, 2 h; inhibition, % at 21.7 µM; hit rate 1.5% among 220,000; AID 1022, 2008;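 active means compounds that cut the protein-peptide binding signal by more than 50% relative to plate controls in a single-dose test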;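 further: His-tagged Mcl-1 with rhodamine Noxa BH3 peptide and terbium anti-His antibody; 0% = Mcl-1 plus Noxa peptide wells and 100% = peptide-only wells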
Pf gamet viab: late stage P. falciparum gametocyte viability inhibitors, primary screen, ATP luminescence, HTS; P. falciparum stage V gametocytes, 24 h; inhibition, % at 10.9 µM; hit rate 0.065% among 150,000;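 active means inhibition above the mean plus 3 SD of compounds within the control limits, set per campaign, cut at about 38% in these data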;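 further: 0% = DMSO wells and 100% = medium only without gametocytes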
14-3-3 Bad inh: inhibitors of 14-3-3 zeta/Bad binding, primary screen, biochemical, TR-FRET, bovine 14-3-3 zeta | TR-FRET 14-3-3zeta/Dy647-pBad peptide displacement, 1 h | inhibition, % at 21.7 µM | hit rate 0.71% among 220,000;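 active means inhibition above about 70%, limit read from the data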;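 further: 0% = full 14-3-3 plus peptide FRET controls and 100% = background without 14-3-3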
Target sequence (P63103 whole entry, looked up): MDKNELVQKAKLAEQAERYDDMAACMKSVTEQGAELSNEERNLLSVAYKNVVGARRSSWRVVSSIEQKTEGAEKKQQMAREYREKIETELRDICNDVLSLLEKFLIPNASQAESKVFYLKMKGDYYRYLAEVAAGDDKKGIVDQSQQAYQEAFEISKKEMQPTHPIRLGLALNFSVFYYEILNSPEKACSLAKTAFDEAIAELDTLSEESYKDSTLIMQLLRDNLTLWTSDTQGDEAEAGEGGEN
Mcl-1 Bim block: inhibitors of Bim peptide binding to Mcl-1, primary screen, biochemical, bead-based flow cytometry, multiplex. Induced myeloid leukemia cell differentiation protein Mcl-1 (Homo sapiens), Q07820. Bim peptide-Mcl-1 binding. inhibition, % at 10 µM. hit rate 0.1% among 190,000. AID 1009, 2008; in the data active means inhibition above about 40%;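 further: 0% = no compound tracer wells and 100% = peptide blocker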
* hit, by the source's call; nt = no result shown; [ ] = dose if it differs, or a comment.

SMILES	Hck Nef HTS	Mcl1 Bid PPI	Mcl1-Noxa inh	Pf gamet viab	14-3-3 Bad inh	Mcl-1 Bim block
O=C(C(Sc1ccccc1)c1ccccc1)N1CCN(c2ccccc2)CC1 (centres undefined)	1.1	-32.3	22.2	nt	-10.6	-1.0
CC1CCCCC1NCC(=O)NCc1ccc(F)cc1 (centres undefined)	21.4	57.5*	24.7	-2.1	57.4	0.0
CCOc1ccc(-n2c(SCC(=O)Nc3ccccc3C)n[nH]c2=O)cc1	0.1	65.0*	-6.2	-5.9	14.6	-1.0
Cc1nn(CC(=O)N/N=C/c2ccc3c(c2)OCO3)c(C)c1Br	0.3	-13.1	-4.5	-2.3	80.5*	-7.0
CN(C)Cc1c(O)ccc2oc(Cc3ccccc3)cc12	1.3	-32.8	24.5	9.1	56.4	0.0
O=C1c2ccccc2C(=O)N1Cc1nc(-c2cccnc2)no1	-4.5	nt	nt	nt	nt	nt
NC(=O)CC(NC(=O)Cc1ccc(Br)cc1)c1ccc(NC2CCC2)c([N+](=O)[O-])c1 (centres undefined)	35.4	-49.6	50.6*	nt	0.3	nt
Cc1cccc(NC(=O)CN2C(=O)N/C(=C/c3ccc(C)o3)C2=O)c1	-0.3	0.0	85.3*	nt	-1.2	6.0
Cc1ccc(CNC(=O)CSc2n[nH]c(N)n2)cc1	0.8	-6.6	12.7	nt	-0.8	-1.0
Cc1ccc(S(=O)(=O)ON2C(=O)c3ccccc3C2=O)c(C)c1	0.9	-37.3	70.9*	-4.2	12.7	-17.0
Clc1ccccc1CNc1ncnc2nc[nH]c12	4.1	-10.3	0.7	nt	6.2	0.0
CCc1nnc2n1N=C(c1cccc([N+](=O)[O-])c1)CS2	-3.4	13.1	15.8	11.1	6.1	nt
CCOC(=O)C1CCN(Cc2ccc(C(=O)OC)cc2)CC1	-0.4	42.0	38.7	nt	49.1	1.0
COc1cccc(C(=O)NC2CC3CCCC(C2)N3CC(=O)Nc2ccccc2)c1 (centres undefined)	6.8	53.8*	66.1*	nt	83.3*[fluorescence artefact?]	1.0
CSc1nc(NCCOCCO)c2sc3nc(-c4ccco4)c4c(c3c2n1)CCC4	81.1*	18.9	95.8*	-7.8	30.2	9.0
C=CCn1c(SCCOc2ccc(OC)cc2)nnc1C(C)NC(=O)c1ccc(OC)cc1 (centres undefined)	0.5	-43.8	8.5	nt	-3.9	-2.0
COc1ccccc1/C=C/CN1CC(C)OC(C)C1 (centres undefined)	0.4	15.5	-14.8	18.2	79.3*	-2.0
c1ccc(CNc2nc(-c3ccccc3)nc3ccccc23)cc1	nt	nt	nt	7.6	nt	nt
O=C(N[C@@H](Cc1ccccc1)C(=O)O)c1ccncc1	7.6	94.4*	25.3	nt	7.1	-1.0
O=C(NCc1ccco1)C1CCN(C(=O)c2cc3sccc3n2Cc2ccc(F)cc2)CC1	0.8	-15.4	7.7	29.7	1.0	0.0
CCOC(=O)c1ccc(Nc2nc(-c3cccnc3)nc3ccccc23)cc1	2.1	46.3	35.0	-11.5	75.1*[fluorescence artefact?]	0.0
O=C(C1=C[C@@H](c2csc3ccccc23)C[C@@H](OCc2ccc(CO)cc2)O1)N1CCN(Cc2ccc3c(c2)OCO3)CC1	-70.1	97.2*	-11.7	5.2	-0.9	0.0
CCCCC(=O)Nc1cccc(NC(=S)NC(=O)COc2ccccc2Cl)c1	3.3	-26.8	4.7	0.3	-11.8	-2.0
Cc1cccc(CN2CCN(Cc3ccc(-n4cccn4)cc3)CC2CCO)n1 (centres undefined)	-24.6	-3.0	-47.1	-7.6	-8.5	-2.0
CCN1CCN(Cc2ccc(NC(=O)c3cc(NC(=O)N4CCNC4=O)cc(OC)c3)cc2C(F)(F)F)CC1	24.4	-44.3	12.0	-0.8	-0.7	nt
SMILES	Hck Nef HTS	Mcl1 Bid PPI	Mcl1-Noxa inh	Pf gamet viab	14-3-3 Bad inh	Mcl-1 Bim block
CN(C)CCNC=C(C(=O)Nc1ccc(Cl)cc1Cl)C(=O)Nc1ccc(Cl)cc1Cl	0.1	-16.8	-4.6	-3.7	9.2	-4.0
O=C1C2CC=C(Cl)CC2C(=O)N1CCN1CCOCC1 (centres undefined)	1.1	-25.0	2.3	17.5	21.9	-5.0
O=C1Nc2ccccc2/C1=C/c1cnc(-c2ccccc2)[nH]1	-97.0	9.2	65.1*	2.0	58.5	nt
CN1CCC2(CC1)Nc1nc(SCc3ccc(Cl)cc3)nn1C1=C2CN(C)CC1	-0.2	-5.9	32.7	-16.0	40.6	-4.0
CC(=O)Nc1ccc(S(=O)(=O)NC2(C(F)(F)F)C(=O)Nc3c2c(=O)n(C)c(=O)n3C)cc1 (centres undefined)	2.1	-128.7	52.4*	nt	9.3	0.0
CC1(C)Cc2c(sc3nc(C4CCCCC4)n(N)c(=O)c23)CO1	-4.0	-0.7	-8.7	-21.7	-0.8	nt
COC(=O)c1ccc(C)c(NC(=O)CCNC(=O)c2ccc([N+](=O)[O-])cc2)c1	-0.5	-10.9	15.1	nt	0.1	46.0*
COc1cc2nc(CN(C)Cc3ccc(C(C)(C)C)cc3)[nH]c(=O)c2cc1OC	16.7	-4.0	0.6	-14.1	-8.7	3.0
Cc1cccc(C)c1NC(=O)c1cccnc1	nt	nt	nt	-11.7	nt	nt
CCOC(=O)c1c(CS(=O)(=O)c2ccccc2)n(C)c2cc(Br)c(O)c(CN(C)C)c12	-4.1	-26.1	61.6*	nt	0.9	0.0
Cc1nc(SCC(=O)NC(=O)NC(C)(C)C)nc(C)c1C	13.3	-16.8	-21.3	-9.9	-1.7	nt
NC(=O)C1CCN(C2=C(Cl)C(=O)c3ccccc3C2=O)CC1	1.1	26.6	88.3*	9.6	7.3	16.0
COC(=O)c1ccc2c(c1)NC(=O)C1CCCN21 (centres undefined)	nt	-1.8	64.3*	nt	-0.3	-5.0
O=C1NCCN1C(=O)N(c1ccccc1)c1ccccc1	-0.2	-24.8	-14.1	11.1	-3.0	56.0*
Nc1cc2c(cc1[N+](=O)[O-])OCO2	12.2	14.1	79.3*	24.2	30.6	3.0
O=C(O)CCN1C(=O)/C(=C\c2ccncc2)SC1=S	20.2	-36.4	-8.4	-9.4	-15.3	0.0
O=C(/C=C/c1ccc2c(c1)OCO2)Nc1nc(-c2ccc(F)cc2)cs1	1.7	-7.4	4.0	nt	5.2	-4.0
Cc1ccc2nsnc2c1S(=O)(=O)NCCc1c(C)[nH]c2ccc(F)cc12	1.1	55.4*	7.7	nt	4.9	0.0
COc1ccccc1CNCC(=O)Nc1ccccc1-n1cccc1	17.5	-8.5	24.0	-4.8	32.5	-7.0
CCOC(=O)/C(C#N)=N/Nc1ccc(S(=O)(=O)N2CCc3ccccc32)cc1	2.2	-31.8	15.4	-0.4	-21.2	0.0

Screening results as filed in PubChem BioAssay.
